Assay results taken from PubChem BioAssay (NCATS).
Results filed as inconclusive are left out. A call without a number means that no potency is given here. The source made the active and inactive calls. Calls follow the shape of the dose curve; as a rule, active = well fitted curve in the direction sought with a large enough effect; inconclusive = small, poorly fitted or top-dose-only effect, or another doubt; inactive = no such curve, though single readings can be large; an effect the other way counts as inactive or inconclusive. Non-standard residues stand in square brackets, D forms with d. Residues, ends and D or L forms follow the SMILES beside them. *: point of attachment. Sta = CC(C)C[C@H](N)[C@@H](O)CC(=O)O; Isovaleryl = CC(C)CC(=O)*

Tests used:
[1] = molecular target: Glutathione peroxidase 1 (Homo sapiens) (UniProt P07203); assay: Primary qHTS Assay for Inhibitors of Recombinant Selenoprotein Glutathione Peroxidase 1 (GPX1) (AID 1845191); also: nearly all actives have a fitted effect of over 65% in size
Method in brief: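 GR-coupled readout: NADPH consumption tracked by fluorescence, ex 340/em 450 nm, at t=0 and after 15 min at RT. Final mix 10 nM GPX1, 1 mM GSH, 0.5 mM CHP, 0.5 mM NADPH, 100 nM GR, 0.01% BSA, following 30 min enzyme–compound preincubation.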

[2] = molecular target: Phospholipid hydroperoxide glutathione peroxidase GPX4 (Homo sapiens) (UniProt P36969); assay: Primary qHTS Assay for Inhibitors of Recombinant Selenoprotein Glutathione Peroxidase 4 (GPX4) (AID 1845192); also: nearly all actives have a fitted effect of over 65% in size
Method in brief: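 Steps: GPX4 plus compound, 30 min RT; add GR/GSH/NADPH master mix; start with cumene hydroperoxide; read 340/450 nm fluorescence at 0 and 15 min. Finals were 200 nM GPX4, 1 mM GSH, 0.5 mM CHP, 0.5 mM NADPH, 100 nM GR.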

[3] = molecular target: Luciferin 4-monooxygenase (Photinus pyralis) (UniProt P08659); assay: Primary firefly luciferase (FLuc) qHTS assay for identification of artifact compounds. (AID 1845220); also: nearly all actives have a fitted effect of over 60% in size
Method in brief: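 D-luciferin and ATP (10 uM each, final) in Tris acetate buffer pH 7.6 were incubated with compounds for 15 min at room temperature. The reaction was started with 10 nM Photinus pyralis luciferase and luminescence read after 5 min. Percent inhibition was fitted to a 4-parameter Hill equation.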

[4] = tested on: Nanoluciferase (engineered Oplophorus gracilirostris luciferase); assay: Primary Nanoluciferase (NLuc) qHTS assay for identification of artifact compounds. (AID 1845222); also: series mostly up to about 54 µM
Method in brief: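 Diluted conditioned medium from NLuc-expressing S16 cells treated with compounds for 15 min at room temperature, then Nano-Glo substrate added; luminescence read after 5 min. Percent inhibition versus no-enzyme and DMSO controls fitted to 4-parameter Hill equation.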

[5] = Primary redox qHTS assay for identification of artifact compounds. (AID 1845223)
Method in brief: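 Redox-cycling detection via DTT (250 uM final) oxidation coupled to Amplex Red (25 uM)/HRP (250 mU/mL) in HBSS. 15 min preincubation plus 30 min after DTT, room temperature. Ex/Em 525/598 nm; 4-parameter Hill fit against DMSO and 10 uM DA3003.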

[6] = Quantitative High-Throughput drug screen in 47 multiple myeloma cell lines against the NCATS MIPE library collection: Delta47_JCRB cell viability assay (AID 1918925; also: nearly all actives have a fitted effect of over 45% in size; also: potency is read from the fitted curve at half-maximal effect)
Method in brief: (§1)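 CellTiter-Glo ATP luminescence gave viability after 48 h compound treatment at 37C of 500 multiple myeloma cells per well. Normalisation used DMSO-only wells as 100% and media-only wells as 0% viability; primary qHTS of approved and investigational drugs.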

[7] = Quantitative High-Throughput drug screen in 47 multiple myeloma cell lines against the NCATS MIPE library collection: AMO1_DSMZ cell viability assay (AID 1918927; also: nearly all actives have a fitted effect of over 30% in size; also: potency is read from the fitted curve at half-maximal effect)
Method in brief: as §1

[8] = Quantitative High-Throughput drug screen in 47 multiple myeloma cell lines against the NCATS MIPE library collection: ARD_JJKsccE7 cell viability assay (AID 1918929; also: potency is read from the fitted curve at half-maximal effect)
Method in brief: as §1

[9] = Quantitative High-Throughput drug screen in 47 multiple myeloma cell lines against the NCATS MIPE library collection: Karpas620_DSMZ cell viability assay (AID 1918959); also: nearly all actives have a fitted effect of over 30% in size; also: potency is read from the fitted curve at half-maximal effect
Method in brief: (§2)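 We plated 500 myeloma cells per well, pinned in MIPE 4.0 compounds, and incubated for 48 hours at 37C. ATP was then quantified with CellTiter-Glo, with DMSO and media-only wells defining 100% and 0%.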

[10] = Quantitative High-Throughput drug screen in 47 multiple myeloma cell lines against the NCATS MIPE library collection: KMM1_JCRB cell viability assay (AID 1918960); also: nearly all actives have a fitted effect of over 30% in size; also: potency is read from the fitted curve at half-maximal effect
Method in brief: (§3)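 Viability screen: myeloma cells (500/well) incubated 48 h at 37 °C, humidified 5% CO2, with pinned library compounds; CellTiter-Glo added, luminescence read; DMSO wells set 100%, medium-only wells 0%.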

[11] = Quantitative High-Throughput drug screen in 47 multiple myeloma cell lines against the NCATS MIPE library collection: KHM11_PLB cell viability assay (AID 1918962); also: nearly all actives have a fitted effect of over 35% in size; also: potency is read from the fitted curve at half-maximal effect
Method in brief: as §2

[12] = Quantitative High-Throughput drug screen in 47 multiple myeloma cell lines against the NCATS MIPE library collection: INA6_PLB cell viability assay (AID 1918965; also: nearly all actives have a fitted effect of over 55% in size; also: potency is read from the fitted curve at half-maximal effect)
Method in brief: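 Viability readout: CellTiter-Glo luminescence following 5 min room-temperature incubation with reagent. Prior exposure: 48 h, 37C, humidified 5% CO2, 500 cells per well.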

[13] = Quantitative High-Throughput drug screen in 47 multiple myeloma cell lines against the NCATS MIPE library collection: FR4_PLB cell viability assay (AID 1918924; also: nearly all actives have a fitted effect of over 35% in size; also: potency is read from the fitted curve at half-maximal effect)
Method in brief: as §2

[14] = Quantitative High-Throughput drug screen in 47 multiple myeloma cell lines against the NCATS MIPE library collection: EJM_DSMZ cell viability assay (AID 1918926; also: nearly all actives have a fitted effect of over 30% in size; also: potency is read from the fitted curve at half-maximal effect)
Method in brief: as §1

[15] = Quantitative High-Throughput drug screen in 47 multiple myeloma cell lines against the NCATS MIPE library collection: ARP1_JJKsccF8 cell viability assay (AID 1918928; also: nearly all actives have a fitted effect of over 40% in size; also: potency is read from the fitted curve at half-maximal effect)
Method in brief: as §3

[16] = Quantitative High-Throughput drug screen in 47 multiple myeloma cell lines against the NCATS MIPE library collection: JIM3_ECACC cell viability assay (AID 1918963; also: nearly all actives have a fitted effect of over 35% in size; also: potency is read from the fitted curve at half-maximal effect)
Method in brief: as §2

[17] = Quantitative High-Throughput drug screen in 47 multiple myeloma cell lines against the NCATS MIPE library collection: JIM1_ECACC cell viability assay (AID 1918964; also: potency is read from the fitted curve at half-maximal effect)
Method in brief: as §1

[18] = Quantitative High-Throughput drug screen in 47 multiple myeloma cell lines against the NCATS MIPE library collection: JJN3_DSMZ cell viability assay (AID 1918966; also: nearly all actives have a fitted effect of over 50% in size; also: potency is read from the fitted curve at half-maximal effect)
Method in brief: as §1

Sequence of Phospholipid hydroperoxide glutathione peroxidase GPX4 (Homo sapiens) (P36969 whole entry, looked up): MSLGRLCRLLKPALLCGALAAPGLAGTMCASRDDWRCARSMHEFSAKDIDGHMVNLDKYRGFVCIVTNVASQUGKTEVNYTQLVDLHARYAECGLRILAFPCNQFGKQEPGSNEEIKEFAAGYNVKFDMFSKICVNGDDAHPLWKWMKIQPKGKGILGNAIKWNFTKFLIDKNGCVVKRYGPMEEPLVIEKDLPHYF
Sequence of Glutathione peroxidase 1 (Homo sapiens) (P07203 whole entry, looked up): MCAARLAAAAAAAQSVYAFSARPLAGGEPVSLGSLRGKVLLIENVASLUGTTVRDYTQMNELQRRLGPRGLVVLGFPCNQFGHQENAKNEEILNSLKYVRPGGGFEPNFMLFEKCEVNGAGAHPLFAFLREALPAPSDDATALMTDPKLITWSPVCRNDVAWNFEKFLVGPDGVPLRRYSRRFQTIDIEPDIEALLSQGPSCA

| SMILES | Potency [1] | Potency [2] | Potency [3] | outcome [4] | outcome [5] | Potency [6] | Potency [7] | Potency [8] | Potency [9] | Potency [10] | Potency [11] | Potency [12] | Potency [13] | Potency [14] | Potency [15] | Potency [16] | Potency [17] | Potency [18] |
| --- | --- | --- | --- | --- | --- | --- | --- | --- | --- | --- | --- | --- | --- | --- | --- | --- | --- | --- |
| COc1cc2c(N3CCN(C(=O)Nc4ccc(OC(C)C)cc4)CC3)ncnc2cc1OCCCN1CCCCC1 | inactive | inactive | inactive | inactive | inactive | 8.33 µM (active) | inactive | inactive | inactive | inactive | 8.33 µM (active) | 3.72 µM (active) | – | – | – | – | – | – |
| N[C@@H](Cc1cc(I)c(Oc2cc(I)c(O)c(I)c2)c(I)c1)C(=O)O | inactive | inactive | inactive | inactive | inactive | – | inactive | inactive | – | inactive | – | – | inactive | inactive | inactive | inactive | 0.0053 µM (active) | inactive |
| O=C(NOCC1CC1)c1ccc(F)c(F)c1Nc1ccc(I)cc1Cl | inactive | inactive | inactive | inactive | inactive | 20.9 µM (active) | 6.62 µM (active) | 11.8 µM (active) | 0.372 µM (active) | 6.62 µM (active) | 0.0235 µM (active) | 9.35 µM (active) | 23.5 µM (active) | – | – | 6.62 µM (active) | 9.35 µM (active) | 20.9 µM (active) |
| Cc1ccc(Nc2nccc(N(C)c3ccc4c(C)n(C)nc4c3)n2)cc1S(N)(=O)=O | inactive | inactive | inactive | inactive | inactive | 16.6 µM (active) | 10.5 µM (active) | 16.6 µM (active) | – | 14.8 µM (active) | – | 3.72 µM (active) | 20.9 µM (active) | 14.8 µM (active) | – | – | – | 20.9 µM (active) |
| COc1cc(OC)c(C(=O)CCCN2CCCC2)c(OC)c1 | inactive | inactive | – | – | – | inactive | inactive | inactive | inactive | – | inactive | – | inactive | inactive | inactive | inactive | – | 0.059 µM (active) |
| CC(=O)O[C@H]1C(=O)[C@@]2(C)C([C@H](OC(=O)c3ccccc3)[C@]3(O)C[C@H](OC(=O)[C@H](O)[C@@H](NC(=O)c4ccccc4)c4ccccc4)C(C)=C1C3(C)C)[C@]1(OC(C)=O)CO[C@@H]1C[C@@H]2O (stereo partly drawn) | inactive | inactive | inactive | inactive | inactive | – | – | – | – | – | inactive | – | inactive | inactive | inactive | inactive | – | – |
| O=C(NC(Cc1cc(=O)[nH]c2ccccc12)C(=O)O)c1ccc(Cl)cc1 (stereo not drawn) | inactive | inactive | – | – | – | – | – | inactive | – | – | – | – | inactive | 4.69 µM (active) | inactive | – | – | 9.35 µM (active) |
| Cc1ccc(C(=O)c2cc(O)c(O)c([N+](=O)[O-])c2)cc1 | inactive | inactive | – | – | – | 26.4 µM (active) | – | 20.9 µM (active) | – | – | – | – | – | – | inactive | – | – | – |
| COc1cc(Nc2c(C#N)cnc3cc(OCCCN4CCN(C)CC4)c(OC)cc23)c(Cl)cc1Cl | – | inactive | inactive | inactive | inactive | 3.72 µM (active) | 8.33 µM (active) | – | 11.8 µM (active) | – | 5.26 µM (active) | 0.418 µM (active) | 23.5 µM (active) | 23.5 µM (active) | 18.7 µM (active) | 18.7 µM (active) | – | 18.7 µM (active) |
| CC(C)CC(=O)N[C@H](C(=O)N[C@H](C(=O)N[C@@H](CC(C)C)[C@@H](O)CC(=O)N[C@@H](C)C(=O)N[C@@H](CC(C)C)[C@@H](O)CC(=O)O)C(C)C)C(C)C (Isovaleryl-VV[Sta]A[Sta]-OH) | inactive | inactive | – | – | – | – | – | inactive | – | inactive | inactive | – | inactive | inactive | inactive | inactive | inactive | inactive |
| CCOC(=O)c1c(C)n(C)c2ccc(O)cc12 | inactive | – | – | – | – | – | inactive | inactive | – | inactive | – | – | inactive | inactive | – | inactive | – | – |
| COCCCN1CCC(NC(=O)c2cc(Cl)c(N)c3c2OCC3)CC1 | inactive | inactive | – | – | – | 18.7 µM (active) | 14.8 µM (active) | 20.9 µM (active) | – | 20.9 µM (active) | – | 18.7 µM (active) | – | – | – | 18.7 µM (active) | 16.6 µM (active) | – |
| Cc1ccc(S(=O)(=O)NC(=O)NN2CC3CCCC3C2)cc1 (stereo not drawn) | inactive | inactive | – | – | – | 18.7 µM (active) | 23.5 µM (active) | 26.4 µM (active) | – | 23.5 µM (active) | – | 20.9 µM (active) | – | – | 26.4 µM (active) | 23.5 µM (active) | – | 23.5 µM (active) |
| NC(=O)Cc1cccc(C(=O)c2ccccc2)c1N | inactive | inactive | – | – | – | inactive | inactive | inactive | inactive | inactive | inactive | inactive | – | inactive | – | inactive | – | – |
| CCCCN(CCCC)CCC(O)c1cc2c(Cl)cc(Cl)cc2c2cc(C(F)(F)F)ccc12 (stereo not drawn) | inactive | inactive | – | – | – | – | – | inactive | inactive | – | – | 18.7 µM (active) | 20.9 µM (active) | 0.264 µM (active) | inactive | – | – | – |
| CC(C)[C@H](N)C(=O)OCCOCn1cnc2c(=O)[nH]c(N)nc21 | inactive | inactive | – | – | – | inactive | 26.4 µM (active) | inactive | – | – | – | – | – | inactive | inactive | inactive | – | inactive |
| CCCCC(CC)COC(=O)C(C#N)=C(c1ccccc1)c1ccccc1 (stereo not drawn) | inactive | inactive | – | – | – | – | inactive | – | inactive | inactive | inactive | 9.35 µM (active) | inactive | inactive | inactive | inactive | inactive | inactive |
| Cc1cc2cc3c(C)cc(=O)oc3c(C)c2o1 | inactive | inactive | – | – | – | 20.9 µM (active) | – | – | – | – | – | – | – | 5.9 µM (active) | – | – | – | 5.26 µM (active) |
| CCCCc1ccc2nc(NC(=O)OC)[nH]c2c1 | inactive | inactive | – | – | – | – | inactive | 0.0093 µM (active) | – | – | – | 0.001 µM (active) | 0.0021 µM (active) | 0.0264 µM (active) | 0.0066 µM (active) | – | – | 4.69 µM (active) |
| Clc1ccc(C(Cn2ccnc2)OCc2ccsc2Cl)c(Cl)c1 (stereo not drawn) | inactive | inactive | – | – | – | – | 18.7 µM (active) | – | – | – | – | 26.4 µM (active) | – | 14.8 µM (active) | – | – | – | inactive |
| CN(C)c1ccc(O)c2c1C[C@H]1C[C@H]3[C@H](N(C)C)C(=O)C(C(N)=O)=C(O)[C@@]3(O)C(=O)C1=C2O | inactive | – | – | – | – | – | inactive | inactive | – | inactive | – | 13.2 µM (active) | 20.9 µM (active) | 14.8 µM (active) | 16.6 µM (active) | – | inactive | 20.9 µM (active) |
| CN1C(C(=O)Nc2ccccn2)=C(O)c2sccc2S1(=O)=O | inactive | inactive | – | – | – | – | – | – | inactive | inactive | inactive | – | inactive | inactive | inactive | inactive | inactive | – |
| CCN(CC)CCOc1ccc(Cc2ccccc2)cc1 | inactive | inactive | – | – | – | inactive | 20.9 µM (active) | – | 14.8 µM (active) | – | inactive | – | – | – | – | inactive | – | – |
